Sm TGR block: qHTS Assay for the Inhibitors of Schistosoma Mansoni Peroxiredoxins | Schistosoma mansoni thioredoxin glutathione reductase (TGR), Q962Y6 | purified TGR, DTNB reduction, TNB absorbance 405 nm | Potency, µM (doses to about 114 µM), for the others: at the highest dose activity change, negative = inhibition, usual class: inhibitors | 360,000 compounds, 3% hits; also: % is scaled to controls: 0 for no effect and ±100 for the full control effect; nearly all actives have a fitted effect of over 60% in size
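Kinetic colorimetric format: TGR-catalysed, NADPH-driven DTNB reduction monitored via TNB absorbance. Enzyme dispensed at 20 nM; compound exposure 15 min at room temperature before reaction start.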
Pf growth 48h: Primary qHTS for delayed death inhibitors of the malarial parasite plastid, 48 hour incubation. Potency, µM (highest dose often 28.7 µM), inactives show at the top dose activity change, negative = inhibition, most hits filed as inhibitors. 310,000 compounds, 5.9% hits. P. falciparum luciferase growth in erythrocytes, 48 h; also: % is scaled to controls: 0 for no effect and ±100 for the full control effect
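Here the parasites carry a stable luciferase gene and grow inside erythrocytes in Albumax-based RPMI medium with compound for one erythrocytic cycle. Activity is scored as loss of luminescent signal.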
AmpC detergent: qHTS Inhibitors of AmpC Beta-Lactamase (assay with detergent); AmpC hydrolysis of nitrocefin, absorbance 480 nm, 0.01% Triton; Potency, µM (series often up to 114 µM), for the others: at the top dose activity change, negative = inhibition, most hits filed as inhibitors; P00811; 370,000 compounds, 0.041% hits;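 also: 0% = no-compound wells and -100% = no-enzyme wells; nearly all actives have a fitted effect of over 25% in size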
Target sequence (P00811 whole entry, looked up): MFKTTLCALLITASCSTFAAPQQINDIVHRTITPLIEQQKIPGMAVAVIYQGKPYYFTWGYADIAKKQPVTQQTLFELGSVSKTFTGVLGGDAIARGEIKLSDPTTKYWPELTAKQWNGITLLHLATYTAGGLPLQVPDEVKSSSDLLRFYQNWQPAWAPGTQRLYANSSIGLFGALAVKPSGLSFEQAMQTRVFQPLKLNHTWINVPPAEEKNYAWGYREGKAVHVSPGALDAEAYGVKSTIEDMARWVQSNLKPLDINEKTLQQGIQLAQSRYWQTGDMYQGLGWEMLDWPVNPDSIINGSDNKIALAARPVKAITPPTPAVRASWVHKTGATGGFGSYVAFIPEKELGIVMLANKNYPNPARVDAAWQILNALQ
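AmpC (5.3 nM in the dispensed reagent) in 20 mM phosphate pH 7.0 with 0.01% (detergent screen) or 0.0001% Triton X-100 was preincubated with compounds for 15 min at room temperature. Nitrocefin was then added from an 800 uM solution, and hydrolysis was followed at 480 nm.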
Pf growth 96h: Primary qHTS for delayed death inhibitors of the malarial parasite plastid, 96 hour incubation; P. falciparum luciferase reporter growth, 96 h; Potency, µM (highest dose often 28.7 µM), without a hit: top-dose activity change, negative = inhibition, usual class: inhibitors; 320,000 compounds, 6.9% hits; also: % is scaled to controls: 0 for no effect and ±100 for the full control effect
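Plates of compound plus infected erythrocytes (2% hematocrit, 0.05% parasitemia final) incubate 96 hours, 37 C, 5% CO2. Detection reagent added; reduced luminescence from the parasites' luciferase reporter flags inhibition.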
AmpC inh no detg: qHTS Inhibitors of AmpC Beta-Lactamase (assay without detergent) | Potency, µM (series often up to 57.1 µM), for inactives: at the highest dose activity change, negative = inhibition, usual class: inhibitors | 330,000 compounds, 0.52% hits | AmpC nitrocefin hydrolysis, absorbance 480 nm, 0.0001% Triton | P00811;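 also: plate controls were no compound for no effect and no enzyme for full effect; nearly all actives have a fitted effect of over 20% in size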
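20 mM phosphate pH 7.0 + 0.01% (detergent screen) or 0.0001% Triton X-100; 5.3 nM AmpC reagent; cpd preinc 15 min RT; nitrocefin (800 uM stock) to start; A480 q20 s × 4 min; Activity was normalised to no-enzyme and no-compound control wells.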
SARS PLP yeast: qHTS of Yeast-based Assay for SARS-CoV PLP. Potency, µM (series often up to 32.9 µM), inactives show at the highest dose activity, positive = growth rescue, actives largely listed as activators. 330,000 compounds, 0.19% hits. S. cerevisiae expressing SARS-CoV PLpro, growth rescue; calls by dose curve; also: 0% is about no effect; nearly all actives have a fitted effect of over 55% in size
The depositor's hits bear a star; i = inactive; u = inconclusive; x = not tested or not shown. Most compounds without a hit are left out; they make up all but 12% or so of the library. Unless noted, calls follow the shape of the dose curve; as a rule, active = well fitted curve in the direction sought with a large enough effect; inconclusive = small, poorly fitted or top-dose-only effect, or another doubt; inactive = no such curve, though single readings can be large; an effect the other way counts as inactive or inconclusive. Potency is read from the fitted curve at half-maximal effect.

SMILES	Sm TGR block	Pf growth 48h	AmpC detergent	Pf growth 96h	AmpC inh no detg	SARS PLP yeast
c1cncc(C(c2nnnn2C2CCCCC2)N2CCN3CCCC3C2)c1 (configuration not stated)	-22%	-23%	-5%	-57%	-5%	-1%
CC1CN(c2nc3ccccn3c(=O)c2/C=C(\C#N)C(N)=O)CC(C)O1 (configuration not stated)	8%	26%	0%	58%	-12%	2%
CSC1=NCCN1C(=O)c1cccs1	-22%	x	u	13µM*	-3%	8%
COc1ccc(CC(NC(C)=O)C(=O)NC2CCN(c3c(Cc4ccccc4)c(C)nc4ncnn34)CC2)c(OC)c1 (configuration not stated)	-7%	18%	-1%	55%	-2%	0%
CCc1cccc(C)c1NC(=O)c1cc(-c2ccncc2)nc2ccccc12	5%	10µM*	0%	9.3µM*	58%	-2%
O=C(Nc1nc2ccccc2[nH]1)c1ccc([N+](=O)[O-])cc1	-4%	i	-5%	u	-23%	0%
O=C(Nn1c(C2CCCCC2)nc2ccccc2c1=O)c1ccc([N+](=O)[O-])cc1Cl	2%	2%	-10%	7%	14µM*	-17%
CCOC(=O)C(CC)(CC)C(=O)/C=C/c1ccc(Br)cc1	12%	15µM*	0%	u	-12%	-13%
CCOC(=O)C1=C(O)/C(=C/c2ccc(-c3ccccc3C(=O)O)o2)SC1=Nc1ccc(C)cc1	u	u	0%	0.93µM*	-11%	-3%
C#CCNC(=O)C1=C[C@H](c2ccccc2)C[C@H](OCCCCO)O1	14µM*	u	8%	u	20%	1%
Cc1nn(-c2ccccc2)c(-n2cccc2)c1C(=O)NCCCN1CCN(c2ccccc2F)CC1	4%	x	5%	x	x	x
Cc1cc(C(=O)NC2CCCN(Cc3ccc(Cl)cc3)C2)n(C)n1 (configuration not stated)	-2%	-4%	3%	0%	22%	1%
COc1cc2c(C#CCCCO)c(-c3ccc(C#N)cc3)oc(=O)c2cc1OC	32µM*	7%	-4%	19%	0%	-11%
O=C(CSc1nc(NS(=O)(=O)c2ccccc2)cc(=O)[nH]1)Nc1cccc(C(F)(F)F)c1	-1%	u	-9%	31%	-52%	5%
O=C(/N=C1\NC(=O)C(F)(C(F)(F)F)S1)NC1CCCCC1 (configuration not stated)	13µM*	0%	1%	5%	-20%	3%
CCCN(CCC)C(=O)C1CCN(c2cc(C)nc3c(-c4ccc(Cl)cc4)c(C)nn23)CC1	5%	x	13%	x	x	x
Cc1ccc(/C=C/C(=O)OCC(=O)NCCN2C(=O)CSC2=O)o1	25µM*	12%	5%	34%	-20%	0%
Cc1cc(NC(=O)CCCn2ccc([N+](=O)[O-])n2)n(Cc2ccc(F)cc2)n1	-3%	1%	-1%	-22%	-6%	-1%
Cc1ccc(S(=O)(=O)N2CCOCC2)cc1NC(=O)CN1CCC(Cc2ccccc2)CC1	x	13µM*	1%	3.7µM*	187%	0%
CCOc1ccc(Cc2nccc3cc(OCC)c(OCC)cc23)cc1OCC	x	u	x	4.1µM*	x	x
CCC(C)NC(=O)CSc1ccc(Cl)cc1 (configuration not stated)	0%	53%	-3%	3.3µM*	-36%	17%
O=C(NNC(=S)Nc1ccc(Br)cc1)c1ccccc1Br	3%	46%	-3%	9.3µM*	-47%	7%
Cc1nc2sc3c(c2c(=N)n1N)CCCC3	8%	-2%	3%	10µM*	-6%	0%
COc1ccc2c(c1)Sc1ccccc1N2CCN(C)C	-5%	u	u	53%	16%	-9%
Cc1cc(-c2nnc(CCC(=O)NC(C)c3ccccc3Cl)o2)no1 (configuration not stated)	0%	13%	-2%	23%	-8%	3%
SMILES	Sm TGR block	Pf growth 48h	AmpC detergent	Pf growth 96h	AmpC inh no detg	SARS PLP yeast
COc1cccc(CNCc2ccccn2)c1OC	-33%	9%	u	1%	1%	-3%
COCc1[nH]nc2c1C(c1ccc(OC)cc1)C(C#N)=C(N)O2 (configuration not stated)	2%	-6%	1%	1.3µM*	-10%	-1%
COc1ccc(S(=O)(=O)Nc2cccc3c2O[C@H](CN(C)CC2CCCCC2)[C@@H](C)CN([C@H](C)CO)C3=O)cc1	x	x	x	x	177%	3%
N#Cc1cccc(NC(=O)c2ccccc2C(=O)O)c1	-8%	20%	0%	8%	-27%	3%
Cc1ccc(Nc2nc(N)nc(CN3CCN(c4ccccc4F)CC3)n2)cc1	-31%	u	4%	6.6µM*	27%	7%
CCCC(O)(CCN1CCOCC1)c1ccc(Cl)cc1 (configuration not stated)	20µM*	-12%	u	-14%	25%	1%
COc1cc(NC(=O)c2cc(C3CC3)nc3c2c(C)nn3-c2ccc(C)cc2)cc(OC)c1	6%	x	28%	x	x	x
COc1ccc(NC2CCCN(C(=O)c3ccc4[nH]c(C)c(C)c4c3)C2)cc1 (configuration not stated)	-11%	u	-12%	13µM*	7%	-1%
Cc1c(C(=O)N(C)c2cccc(Cl)c2)cnn1-c1ccccc1	-1%	9.3µM*	u	u	17%	-5%
COc1ccc(N2CCN(C(=O)c3ccccc3)CC2)c([N+](=O)[O-])c1	1%	36%	-2%	u	23%	-2%
